NLRP3 yeast inh – NALP3 inflammasome inhibitors in reconstituted yeast, primary screen, luminescence, uHTS | Yeast reconstituted NLRP3/ASC/caspase-1, beta-gal luminescence, 24 h | inhibition, % at 10 µM | hit rate 0.39% among 330,000;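 active = inhibition of 50% or more; inactive = inhibition below 50%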;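 also: plate controls were induced DMSO wells for no effect and uninduced yeast grown without galactose for full effect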
NALP1 yeast inh – NALP1 inflammasome inhibitors in reconstituted yeast, colorimetric, S. cerevisiae, triplicate retest; S. cerevisiae NALP1/ASC/caspase-1 growth, X-gal OD620, 72 h; inhibition, % at 10 µM; hit rate 0.61% among 280,000; in the data active = inhibition mostly above about 24%, no sharp cut-off; inactive = mostly below about 32%
Efflux pump inh – inhibitors of Candida efflux pumps in yeast, primary screen, S. cerevisiae, Nile Red, multiplex. S. cerevisiae Candida pump triplex. inhibition, % at 10 µM. hit rate 0.44% among 330,000. AID 485275, 2010;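 active = plate passing quality check with inhibition over a set limit, or well fluorescence over plate mean plus 4 SD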;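 also: Nile Red retained in pooled yeast measured as flow cytometry median fluorescence; 0% = buffer negative control and 100% = Enniatin B positive control; higher means more Nile Red kept so more efflux inhibition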
HDAC3 inhib – HDAC3 deacetylase inhibitors, primary screen, biochemical, fluorescence, cell-free homogeneous; recombinant HDAC3, fluorogenic peptide/trypsin coupled; inhibition, % at 8.3 µM; hit rate 0.15% among 320,000; AID 2718, 2010; in the data active = inhibition above about 26%, passing the limit was not always enough
JMJD2C inh – inhibitors of GASC-1 histone demethylase, primary screen, biochemical, fluorescence, DELFIA europium; Lysine-specific demethylase 4C (Homo sapiens), Q9H3R0; hit rate 0.069% among 330,000; GST-JMJD2C(1-420) H3K9me3 demethylation; inhibition, % at 2.35 µM;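 active = more than half of a compound's replicate wells show inhibition beyond 50%, single wells judged on their own value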;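 also: signal counts dimethyl H3K9 product captured on neutravidin plate; 0% = median of DMSO wells and 100% = 0.3 times that DMSO median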
Target sequence (Q9H3R0 1-420 limits assumed): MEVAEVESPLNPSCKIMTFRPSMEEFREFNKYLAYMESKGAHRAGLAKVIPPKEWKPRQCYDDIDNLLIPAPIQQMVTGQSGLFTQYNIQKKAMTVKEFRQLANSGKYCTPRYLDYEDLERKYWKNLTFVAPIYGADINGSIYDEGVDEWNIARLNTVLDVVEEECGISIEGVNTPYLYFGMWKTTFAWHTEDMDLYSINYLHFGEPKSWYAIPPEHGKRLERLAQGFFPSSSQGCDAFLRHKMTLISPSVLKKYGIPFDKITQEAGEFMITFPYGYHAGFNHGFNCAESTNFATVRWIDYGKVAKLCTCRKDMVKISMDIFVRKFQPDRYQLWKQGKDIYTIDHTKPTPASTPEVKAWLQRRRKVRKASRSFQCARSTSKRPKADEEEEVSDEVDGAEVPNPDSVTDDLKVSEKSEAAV
PolyA inhibitor – polyadenylation inhibitors in yeast reporter cells, primary screen, luminescence, S. cerevisiae | activity score, % at 12 µM | AID 1875, 2009 | hit rate 0.02% among 300,000 | S. cerevisiae SKY197-pL101 polyadenylation reporter, beta-gal luminescence; efflux-impaired pdr1/pdr3 knockout yeast; score 100 = 6 SD above DMSO;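 active = lowest replicate activity score at least 50, where 100 means six control SD above control mean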;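 also: yeast exposed to compound for 9 h at 30 °C; higher score means more reporter readthrough which indicates perturbed polyadenylation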
Starred values were filed as active, the others as inactive; i = inactive; nt = no result shown. This is a sample that favours compounds with a hit; in the whole collection about 1.5% have one here.

SMILES	NLRP3 yeast inh	NALP1 yeast inh	Efflux pump inh	HDAC3 inhib	JMJD2C inh	PolyA inhibitor
COc1ccc2c(c1)CN(C)S(=O)(=O)c1ccccc1-2	nt	nt	0	nt	nt	nt
CN1CCN(S(=O)(=O)c2ccc(NC(=S)NC(=O)C(C)(C)C)cc2)CC1	17	80*	0	2	-4	-2
COc1ccc(Cn2nnnc2CN2CCc3ccccc3C2)cc1	14	27*	0	-2	4	-2
O=C1C=CC(=O)N1N(c1ccccc1)c1ccccc1	3	105*	0	-2	i	5
COc1cc(C(=O)Oc2cc(N)n(S(=O)(=O)c3ccc(F)cc3)n2)cc(OC)c1OC	8	7	0	7	6	-13
COCCCNC(=O)c1ccc2c(c1)OCO2	11	12	0	-4	19	14
O=c1[nH]c(SCc2ccccc2Cl)nc2c1CCC2	22	-9	0	2	3	-2
CCN1CCN(c2cc(-c3ccccc3)nc3cc(-c4cccc(F)c4)nn23)CC1	45	31	1.3*	-22	8	-17
COc1ccc(-c2cc(C(=O)N3CCN(c4ccccc4)CC3)c3ccccc3n2)cc1OC	19	10	0	nt	-1	5
Cc1ccc(CNC(=O)C2CCC(=O)N2C(C)C)cc1 (centres undefined)	22	1	0	-5	-9	14
Cc1cccc[n+]1CC(=O)N1c2ccccc2Sc2ccccc21	20	1	0	2	-10	-8
CCCN1CCCc2cc(CN(CCCN3CCOCC3)C(=O)Nc3ccc(OCC)cc3)ccc21	20	45*	0	6	-22	-10
C#CCOCCOCCOCCNc1nc(N2CCN(C(=O)CCCCCCCCCCNC(=O)[C@H](CCCCN)n3cc(C)nn3)CC2)nc(N2CCN(C(=O)CCCCCCCCCCNC(=O)[C@@H]([C@H](C)CC)n3cc(CCCCCN)nn3)CC2)n1	31	nt	0	31*	nt	nt
CC(NCc1ccc(F)cc1)C(=O)NC1CCCCC1 (centres undefined)	9	44*	0	4	0	21
COc1ccc(CNC(=O)C2CCCN(Cc3nc(-c4cccc(C)c4)oc3C)C2)cc1 (centres undefined)	16	28*	0	-7	-5	24
CC(=O)Nc1ccc(NC(=S)NC(=O)C2CCCC2)cc1	1	32*	0	-2	2	10
COc1cc(/C=C2\SC(=S)N(CCC(=O)Nc3ccccc3)C2=O)cc(OC)c1OC	24	29*	0	3	1	11
Cc1sc2nc(SCC(=O)NCc3ccco3)n(C)c(=O)c2c1C	3	-17	0	4	1	2
COC(=O)c1nc(NC(=O)c2cc(OC)c(OC)c(OC)c2)n[nH]1	-8	22	0	39*	-5	23
O=C(NC1CCCC1)C(c1ccc(F)cc1)N(Cc1ccc(F)cc1)C(=O)CCl (centres undefined)	14	24	0	1	6	29
CCOc1ccc(Cl)cc1S(=O)(=O)N1CCC(C(=O)NCc2ccco2)CC1	22	12	0	-1	-10	-11
C#CCOCCOCCOCCNc1nc(N2CCN(C(=O)[C@H](CCCCN)n3cc([C@@H](N)[C@H](C)CC)nn3)CC2)nc(N2CCN(C(=O)[C@H](CCC(=O)O)n3cc([C@@H](N)CCSC)nn3)CC2)n1	3	nt	0	-8	52*	nt
CCOC(=O)COc1ccc2ccccc2c1/C=C/[N+](=O)[O-]	nt	79*	0	2	5	-31
COc1ccc(CCNC(=O)COc2ccc(N(C)S(=O)(=O)c3ccc(Cl)cc3)cc2)cc1	nt	26*	nt	nt	-17	2
O=c1c(O)cccc2cc(O)c(O)c(O)c12	7	6	0	4	87*	0
CCOC(=O)c1ccc(NCCc2ccc(OC)c(OC)c2)c(N)c1	30	-5	0	2	29	15
CN(CCC1CCOCC1)C(=O)c1cc(COc2c(F)cccc2F)on1	4	2	0	1	-17	-1
COCCn1c(-c2ccccc2)csc1=Nc1cccnc1	8	-16	0	-1	10	-22
O=C(c1ccccc1Cl)N(Cc1ccc(Br)cc1)N1C(=O)CCCC1=O	-12	5	0	-1	3	-25
Cn1nnc(NC(=S)NC(=O)c2cccc3c(Br)cccc23)n1	41	2	0	2	9	-26

Screens: PubChem BioAssay, several laboratories
